Sampled rows, rich in hits. Any-hit rate of the full collection: about 3.4%.
HIV Env fusion: inhibitors of HIV-1 Env-driven cell-cell fusion, primary screen, HeLa-JRFL effector, CEM21 target cells, luciferase; inhibition, % at 12.3 µM; 360,000 tested, 1.1% active; AID 651610, 2012;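 active means mean replicate inhibition score of at least 50 and every replicate individually at or above 50; inconclusive means only one of the two criteria met; inactive means mean below 50 and not all replicates reaching 50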;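 further: 0% = plate neutral controls and 100% = maraviroc near 300 nM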
esBAF inh: Bmi1 luciferase reporter increase in mESCs, primary screen, esBAF inhibitor project, mouse ES cells, Bmi1 luciferase knock-in, single point | 24 h; 100% = twice the neutral-well signal | reporter increase, % at 12.5 µM | 350,000 tested, 2% active | AID 602393, 2012; in the data active means activation above about 40%; inconclusive means no clear call, values can overlap the other calls;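 further: 0% = median of the plate's neutral control wells and 100% = double that signal; a rise in the Bmi1 reporter signal indicates esBAF inhibition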
MITF act: activators of MITF-driven TRPM1 promoter reporter, primary screen, cell-based, SK-MEL-5, luciferase, single point. SK-MEL-5 TRPM1-promoter luciferase, 24 h; % of positive control, neutral wells = 0. activation, % at 12.5 µM. 300,000 tested, 0.75% active. AID 588334, 2011;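 active means mean activation of at least 80% with every replicate also reaching 80%; inconclusive means mean reaches 80% but some replicate falls short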;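 further: 0% = neutral control wells and 100% = parthenolide positive control wells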
Wnt act: Wnt/beta-catenin pathway activators, primary screen, cell-based, plate reader, single point; Wnt/beta-catenin reporter cell assay, activator; activation, % at 9.35 µM; 300,000 tested, 1.2% active; AID 743398, 2014; in the data active means activation above about 30%, passing the limit was not always enough; inconclusive means no clear call, values can overlap the other calls;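 further: 0% = neutral control wells and 100% = positive control wells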
miR122 inh: miR-122 Renilla sensor signal increase in Huh7, primary screen, miR-122 inhibitor project, cell-based, single point, plate reader; Huh7 miR-122 Renilla luciferase sensor, 48 h; neutral wells = 0, positive control = 100; activation (reporter increase), % at 12.5 µM; 340,000 tested, 0.3% active; AID 602342, 2012;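 active means mean replicate activation score at least 90 and every replicate individually at or above 90; inconclusive means only one of the two criteria met; inactive means neither criterion met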;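 further: higher luciferase means less miR-122 activity so hits act as miR-122 inhibitors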
The depositor's hits bear a star; ? = inconclusive; . = no result given; [ ] = another dose, or the depositor's remark.

SMILES	HIV Env fusion	esBAF inh	MITF act	Wnt act	miR122 inh
O=C1C=C(c2cccc3c2oc2ccccc23)CCC1	?	7.9	3.9	5.1	.
COc1ccc(Cc2nc3ccc(C(=O)NCc4cc(C)no4)cc3o2)cc1	.	64.6*	90.9*	7.2	-5.7
C[C@H]1CN([C@@H](C)CO)C(=O)c2cc(NS(=O)(=O)c3cccs3)ccc2O[C@H]1CN(C)S(=O)(=O)c1cccs1	32.1[16.7 µM]	4.2	.	.	5.8[16.7 µM]
CC1=CC(=O)N(c2cccc(C(F)(F)F)c2)C1c1ccc(Cl)cc1 (stereo unspecified)	65.8*	-2.6	6.7	.	-6.7
O=C(Nc1cccc2nsnc12)c1cccnc1	-7.5	.	-7.8	0.2	.
CCc1[nH]nc(C(=O)NC2CCCc3c2cnn3-c2cc(C)cc(C)c2)c1C (stereo unspecified)	-46.3	66.2*	21.1	11.2	-3.5
CC(C)CNC(=O)C(=O)N/N=C/c1cccs1	-50.0	20.6	-4.8	8.6	-5.0
C[C@H](CO)N1C[C@H](C)[C@@H](CN(C)Cc2ccc(C(F)(F)F)cc2)Oc2ccc(NC(=O)C3CCCCC3)cc2CC1=O	26.5[16.7 µM]	-5.2	.	.	8.4[16.7 µM]
COc1ccc(NC(=O)Nc2ccc3c(c2)CC(=O)N([C@@H](C)CO)C[C@H](C)[C@H](CN(C)C)O3)cc1	.	-3.8	.	.	0.2[16.7 µM]
C(/C=C/c1ccccn1)=C\c1ccccc1	-179.2	.	65.1	41.8*	.
CC(=O)N[C@@H]1CC[C@H](CCNC(=O)Nc2ccc(C(F)(F)F)cc2)O[C@@H]1CO	-16.7[16.7 µM]	1.8	.	.	.
CNC[C@H]1Oc2c(NC(=O)c3ccc(-c4nccs4)cc3)cccc2C(=O)N([C@H](C)CO)C[C@@H]1C	-7.6[16.7 µM]	2.9	.	.	-5.0[16.7 µM]
Cc1ccc(-c2ccc3c(c2)O[C@@H](CN(C)Cc2ccncc2)[C@H](C)CN([C@H](C)CO)S3(=O)=O)cc1	89.9*[16.7 µM]	-10.3	.	.	1.0[16.7 µM]
O=C(Nc1ccccn1)c1ccc(Br)s1	-31.3	47.9*	.	-0.1	-7.3
CC(=O)c1cccc(NC(=O)Nc2ccc(C(=O)N3CCOCC3)cc2)c1	63.1*	-7.2	.	-6.6	5.3
Clc1cccc(CNc2ccn3nc(-c4ccco4)cc3n2)c1	-18.4	25.3	.	-1.8	8.2
Cc1noc(C)c1S(=O)(=O)N(C)C[C@H]1OCCCC[C@H](C)Oc2ccc(NC(=O)Nc3ccccc3)cc2C(=O)N([C@@H](C)CO)C[C@@H]1C	64.6*[16.7 µM]	-6.7	.	.	8.5[16.7 µM]
O=C(O)C(Cc1c[nH]c2ccccc12)N1C(=O)c2ccccc2C1=O (stereo unspecified)	7.3	.	-11.6	43.5*	.
Clc1ccc2c(c1)[C@H]1OCC[C@H]1[C@@H](c1ccco1)N2	-28.1	48.4*	48.0	12.5	-1.4
CN=C1S/C(=C\c2ccc(O)c(OC)c2)C(=O)N1C	-17.1	.	.	51.8*	-2.8
O=C1CC(/C=C/c2ccccc2)=Nc2ccccc2N1	2.6	8.9	26.5	0.4	-16.7
COc1ccc2c(c1)C1=NN(/C(C)=C/C(C)=O)C(c3ccc(F)cc3)C1CC2 (stereo unspecified)	-7.6	.	9.2	.	7.4
COc1ccc(S(=O)(=O)N(C)C[C@@H]2Oc3ccc(NC(=O)Nc4ccc5c(c4)OCO5)cc3C(=O)N([C@H](C)CO)C[C@@H]2C)cc1	75.5*[16.7 µM]	-6.7	.	.	-7.1[16.7 µM]
O=C(N/N=C/c1cccs1)c1c[nH]c2ccccc12	-252.0	?	61.8	30.5*	4.1
Clc1ccc(Cn2c(/C=C/c3ccco3)nc3ccccc32)cc1	-50.3	.	45.0	34.0*	.
SMILES	HIV Env fusion	esBAF inh	MITF act	Wnt act	miR122 inh
CCC(C)NC(=O)c1ccc2c(SCC(=O)O)c3c(nc2c1)CCCC3 (stereo unspecified)	2.9	3.7	5.2	-5.8	-1.5
COc1cccc(-c2cnc3c(c2)C(=O)N([C@@H](C)CO)C[C@H](C)[C@H](CN(C)Cc2ccncc2)O3)c1	3.4[16.7 µM]	-5.1	.	.	1.1[16.7 µM]
CSc1ncccc1C(=O)OCC(=O)c1cc(C)n(CC2CCCO2)c1C (stereo unspecified)	-41.6	-28.7	24.2	9.6	-4.6
Cc1cc(Br)c(OCc2ccc(C(=O)N/N=C/c3ccc[nH]3)cc2)c(Br)c1	91.4*	-53.2	.	-27.0	-22.1
CC(C)C#Cc1cnc2c(c1)C(=O)N([C@@H](C)CO)C[C@H](C)[C@H](CN(C)C(=O)Cc1ccccn1)O2	0.9[16.7 µM]	-0.5	.	.	-6.0[16.7 µM]
O=C(Nc1cc2c(cc1Br)OCCCO2)c1ccccc1	-180.8	.	45.5	52.0*	.
CCNS(=O)(=O)c1ccc2c3c(cccc13)C(=O)N2	-46.7	6.9	.	-0.9	148.4*
O=C(Nc1ccccc1N1CCOCC1)c1ccc2ccccc2n1	-357.3	59.3*	.	39.8*	10.3
C[C@@H]1CN([C@H](C)CO)C(=O)c2cc(NC(=O)Nc3ccc(F)cc3)ccc2O[C@@H](C)CCCCO[C@@H]1CN(C)Cc1ccncc1	6.5[16.7 µM]	7.9	.	.	-4.4[16.7 µM]
Cc1ccc(CCNC(=O)c2nnn(-c3cc(C)cc(C)c3)c2N)cc1	32.4	-2.7	.	.	-8.2
Nc1[nH]ncc1N=Nc1ccc(Cl)cc1	-150.2	47.3*	63.8	.	-5.0
C[C@@H]1CN([C@@H](C)CO)C(=O)c2cccc(NC(=O)C3CCCCC3)c2O[C@H]1CN(C)Cc1ccccc1	62.6*[16.7 µM]	-1.6	.	.	2.6[16.7 µM]
C[C@@H]1CCCCO[C@@H](CN(C)S(=O)(=O)c2ccc(F)cc2)[C@@H](C)CN([C@H](C)CO)C(=O)c2cc(NC(=O)Nc3ccc4c(c3)OCO4)ccc2O1	14.3[16.7 µM]	-4.3	.	.	0.5[16.7 µM]
O=[N+]([O-])c1cccc(CSc2nc3ccccc3[nH]2)c1	-77.2	.	34.9	.	.
O=C(C[C@@H]1CC[C@@H]2[C@H](COC[C@H](O)CN2S(=O)(=O)c2ccc(Oc3ccccc3)cc2)O1)NC1CCC1	.	2.5	.	.	8.6[16.7 µM]
COC(=O)c1ccc(COc2cc(C)ccc2C)o1	-38.3	70.0*	81.5*	6.8	-2.2
CC(C)CC1C(C#N)=C(N)Oc2n[nH]c(-c3cccs3)c21 (stereo unspecified)	14.8	21.3	.	37.1*	-4.4
COc1ccc(S(=O)(=O)N(Cc2ccccc2)Cc2nc3ccccc3c(=O)[nH]2)cc1	.	-0.7	.	-2.3	3.0
O=C(Nc1cccc2cccnc12)c1cccnc1	.	12.8	-5.1	-1.7	3.1

Screening results (PubChem)
